Assay results from the supplement of paper PMC11732987, “Enantioselective OTUD7B fragment discovery through chemoproteomics screening and high-throughput optimisation” (Communications Chemistry, 2025).

Columns and labels:
Assay in all cases: log2 ratio of Biotin-Ahx-Ub-VS probe labelling (fragment/DMSO); higher = less target engagement (more negative = stronger competition), active = hit call of the paper (q ≤ 0.05, log2 ratio ≤ -1)
Settings in all cases: compound concentration: 200 uM; treatment time: 3 h
USP34 = USP34 (UniProt Q70CQ2)
Method in brief: (§1)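 HEK293T lysate in Tris/CHAPS/IGEPAL buffer with protease inhibitors (495 µg per sample) was given fragment at 200 µM or vehicle for 3 h, in triplicate. It then received Biotin-Ahx-Ub-VS at 0.5 µM final for 1 h. Labelled DUBs were NeutrAvidin-enriched, digested with LysC and trypsin, and run by diaPASEF LC-MS/MS. Values are average log2 fragment/vehicle ratios by unpaired t-test on global-median-normalised Spectronaut quantities of proteins with ≥2 unique peptides.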

USP36 = biological target: T1, USP36 (UniProt Q9P275)
T1 sequence (whole entry): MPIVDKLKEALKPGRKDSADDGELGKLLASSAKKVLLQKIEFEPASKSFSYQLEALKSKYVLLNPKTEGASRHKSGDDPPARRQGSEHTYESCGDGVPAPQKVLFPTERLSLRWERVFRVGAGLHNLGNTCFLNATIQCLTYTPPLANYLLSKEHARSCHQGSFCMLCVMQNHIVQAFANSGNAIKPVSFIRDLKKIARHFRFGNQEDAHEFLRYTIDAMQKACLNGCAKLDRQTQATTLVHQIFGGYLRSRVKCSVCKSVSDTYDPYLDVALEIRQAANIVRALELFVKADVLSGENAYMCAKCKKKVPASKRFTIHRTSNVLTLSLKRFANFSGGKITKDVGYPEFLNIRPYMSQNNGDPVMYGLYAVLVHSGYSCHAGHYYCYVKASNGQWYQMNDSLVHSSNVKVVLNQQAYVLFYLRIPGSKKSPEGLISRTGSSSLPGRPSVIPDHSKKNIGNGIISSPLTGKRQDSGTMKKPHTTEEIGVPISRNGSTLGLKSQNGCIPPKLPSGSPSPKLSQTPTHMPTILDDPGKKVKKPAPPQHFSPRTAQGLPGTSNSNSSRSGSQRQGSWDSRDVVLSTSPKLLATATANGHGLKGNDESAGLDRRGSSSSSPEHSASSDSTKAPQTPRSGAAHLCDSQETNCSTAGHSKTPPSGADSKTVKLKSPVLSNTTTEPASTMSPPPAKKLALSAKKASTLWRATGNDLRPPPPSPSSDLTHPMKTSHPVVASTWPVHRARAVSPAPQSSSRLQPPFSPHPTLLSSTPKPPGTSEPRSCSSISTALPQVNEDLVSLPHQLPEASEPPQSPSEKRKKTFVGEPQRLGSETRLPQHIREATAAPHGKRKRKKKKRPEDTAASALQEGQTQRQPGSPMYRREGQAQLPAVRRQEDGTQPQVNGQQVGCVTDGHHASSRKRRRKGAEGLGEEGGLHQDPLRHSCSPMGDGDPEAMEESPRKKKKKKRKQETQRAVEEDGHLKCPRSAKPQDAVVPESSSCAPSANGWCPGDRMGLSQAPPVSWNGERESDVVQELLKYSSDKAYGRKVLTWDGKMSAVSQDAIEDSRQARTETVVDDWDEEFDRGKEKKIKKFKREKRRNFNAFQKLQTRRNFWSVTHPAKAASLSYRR
Method in brief: as §1

USP38 = biological target: T2, USP38 (UniProt Q8NB14)
T2 sequence (whole entry): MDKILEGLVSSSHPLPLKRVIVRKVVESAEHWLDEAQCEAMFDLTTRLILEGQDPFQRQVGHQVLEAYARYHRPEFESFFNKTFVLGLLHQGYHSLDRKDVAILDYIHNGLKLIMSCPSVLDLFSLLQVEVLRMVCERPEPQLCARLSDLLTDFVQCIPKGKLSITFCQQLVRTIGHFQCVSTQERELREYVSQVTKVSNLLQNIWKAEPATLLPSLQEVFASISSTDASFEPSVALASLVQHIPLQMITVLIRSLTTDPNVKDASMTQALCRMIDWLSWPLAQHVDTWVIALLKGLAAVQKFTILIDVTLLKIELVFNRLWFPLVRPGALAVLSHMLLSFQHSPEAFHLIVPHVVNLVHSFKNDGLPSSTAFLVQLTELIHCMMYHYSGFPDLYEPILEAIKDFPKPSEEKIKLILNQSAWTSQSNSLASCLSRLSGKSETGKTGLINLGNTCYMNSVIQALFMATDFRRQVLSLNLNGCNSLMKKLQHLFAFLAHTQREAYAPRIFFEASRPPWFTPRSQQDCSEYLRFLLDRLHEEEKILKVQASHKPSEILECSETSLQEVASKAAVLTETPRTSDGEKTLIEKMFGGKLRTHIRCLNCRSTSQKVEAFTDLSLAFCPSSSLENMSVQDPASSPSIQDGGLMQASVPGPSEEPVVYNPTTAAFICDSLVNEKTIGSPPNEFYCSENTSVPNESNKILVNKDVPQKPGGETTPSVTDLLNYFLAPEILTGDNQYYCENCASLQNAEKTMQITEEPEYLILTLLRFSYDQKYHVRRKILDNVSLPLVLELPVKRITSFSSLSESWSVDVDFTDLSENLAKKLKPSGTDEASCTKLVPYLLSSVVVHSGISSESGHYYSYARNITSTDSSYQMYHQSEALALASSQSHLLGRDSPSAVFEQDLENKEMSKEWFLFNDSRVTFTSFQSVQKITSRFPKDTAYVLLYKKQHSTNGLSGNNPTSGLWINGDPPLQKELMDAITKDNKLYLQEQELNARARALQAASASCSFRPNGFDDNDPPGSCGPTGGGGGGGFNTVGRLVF
Method in brief: as §1

USP39 = biological target: T3, USP39 (UniProt Q53GS9)
T3 sequence (whole entry): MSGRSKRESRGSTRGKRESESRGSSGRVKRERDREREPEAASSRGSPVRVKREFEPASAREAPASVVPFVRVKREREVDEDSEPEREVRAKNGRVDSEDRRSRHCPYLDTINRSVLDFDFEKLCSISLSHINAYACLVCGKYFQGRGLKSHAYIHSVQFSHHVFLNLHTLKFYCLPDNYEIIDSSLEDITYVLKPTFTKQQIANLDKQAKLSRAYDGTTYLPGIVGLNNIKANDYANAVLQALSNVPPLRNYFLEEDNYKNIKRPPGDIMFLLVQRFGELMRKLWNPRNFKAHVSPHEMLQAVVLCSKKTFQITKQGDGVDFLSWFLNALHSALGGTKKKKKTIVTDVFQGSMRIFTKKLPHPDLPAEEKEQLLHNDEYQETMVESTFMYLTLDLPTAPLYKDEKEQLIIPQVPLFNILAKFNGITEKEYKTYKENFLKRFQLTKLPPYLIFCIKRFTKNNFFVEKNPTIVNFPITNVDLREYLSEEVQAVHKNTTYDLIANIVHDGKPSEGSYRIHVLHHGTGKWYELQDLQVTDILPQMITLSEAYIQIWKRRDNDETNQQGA
Method in brief: as §1

USP4 = biological target: T4, USP4 (UniProt Q13107)
T4 sequence (whole entry): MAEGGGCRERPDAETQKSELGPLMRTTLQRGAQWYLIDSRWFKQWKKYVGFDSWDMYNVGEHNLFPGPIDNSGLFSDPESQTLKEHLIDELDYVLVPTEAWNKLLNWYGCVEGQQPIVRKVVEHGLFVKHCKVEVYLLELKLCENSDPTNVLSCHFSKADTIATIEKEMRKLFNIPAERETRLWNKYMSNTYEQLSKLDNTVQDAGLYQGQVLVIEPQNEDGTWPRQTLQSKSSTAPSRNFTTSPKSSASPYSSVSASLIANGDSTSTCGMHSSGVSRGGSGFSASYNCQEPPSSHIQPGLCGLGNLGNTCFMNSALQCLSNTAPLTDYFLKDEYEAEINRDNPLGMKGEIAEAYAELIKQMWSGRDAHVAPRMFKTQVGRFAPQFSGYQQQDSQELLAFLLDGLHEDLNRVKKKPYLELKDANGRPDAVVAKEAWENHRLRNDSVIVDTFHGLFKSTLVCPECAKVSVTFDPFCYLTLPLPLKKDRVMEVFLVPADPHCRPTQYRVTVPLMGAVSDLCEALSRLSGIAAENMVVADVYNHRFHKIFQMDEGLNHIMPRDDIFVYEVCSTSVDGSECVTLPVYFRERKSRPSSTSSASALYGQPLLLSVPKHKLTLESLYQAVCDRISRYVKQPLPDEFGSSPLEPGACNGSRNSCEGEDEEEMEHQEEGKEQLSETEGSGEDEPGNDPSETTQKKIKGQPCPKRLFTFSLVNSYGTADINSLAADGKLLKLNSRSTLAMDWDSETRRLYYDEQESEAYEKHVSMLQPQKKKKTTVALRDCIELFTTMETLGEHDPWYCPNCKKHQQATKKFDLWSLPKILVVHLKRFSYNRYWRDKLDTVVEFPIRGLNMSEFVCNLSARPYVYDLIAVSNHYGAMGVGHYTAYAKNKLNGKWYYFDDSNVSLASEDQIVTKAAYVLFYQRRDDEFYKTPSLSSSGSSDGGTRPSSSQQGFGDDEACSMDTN
Method in brief: as §1

Measured: log2 ratio of Biotin-Ahx-Ub-VS probe labelling

USP34, sequence (Q70CQ2 whole entry, the tested form may be a part): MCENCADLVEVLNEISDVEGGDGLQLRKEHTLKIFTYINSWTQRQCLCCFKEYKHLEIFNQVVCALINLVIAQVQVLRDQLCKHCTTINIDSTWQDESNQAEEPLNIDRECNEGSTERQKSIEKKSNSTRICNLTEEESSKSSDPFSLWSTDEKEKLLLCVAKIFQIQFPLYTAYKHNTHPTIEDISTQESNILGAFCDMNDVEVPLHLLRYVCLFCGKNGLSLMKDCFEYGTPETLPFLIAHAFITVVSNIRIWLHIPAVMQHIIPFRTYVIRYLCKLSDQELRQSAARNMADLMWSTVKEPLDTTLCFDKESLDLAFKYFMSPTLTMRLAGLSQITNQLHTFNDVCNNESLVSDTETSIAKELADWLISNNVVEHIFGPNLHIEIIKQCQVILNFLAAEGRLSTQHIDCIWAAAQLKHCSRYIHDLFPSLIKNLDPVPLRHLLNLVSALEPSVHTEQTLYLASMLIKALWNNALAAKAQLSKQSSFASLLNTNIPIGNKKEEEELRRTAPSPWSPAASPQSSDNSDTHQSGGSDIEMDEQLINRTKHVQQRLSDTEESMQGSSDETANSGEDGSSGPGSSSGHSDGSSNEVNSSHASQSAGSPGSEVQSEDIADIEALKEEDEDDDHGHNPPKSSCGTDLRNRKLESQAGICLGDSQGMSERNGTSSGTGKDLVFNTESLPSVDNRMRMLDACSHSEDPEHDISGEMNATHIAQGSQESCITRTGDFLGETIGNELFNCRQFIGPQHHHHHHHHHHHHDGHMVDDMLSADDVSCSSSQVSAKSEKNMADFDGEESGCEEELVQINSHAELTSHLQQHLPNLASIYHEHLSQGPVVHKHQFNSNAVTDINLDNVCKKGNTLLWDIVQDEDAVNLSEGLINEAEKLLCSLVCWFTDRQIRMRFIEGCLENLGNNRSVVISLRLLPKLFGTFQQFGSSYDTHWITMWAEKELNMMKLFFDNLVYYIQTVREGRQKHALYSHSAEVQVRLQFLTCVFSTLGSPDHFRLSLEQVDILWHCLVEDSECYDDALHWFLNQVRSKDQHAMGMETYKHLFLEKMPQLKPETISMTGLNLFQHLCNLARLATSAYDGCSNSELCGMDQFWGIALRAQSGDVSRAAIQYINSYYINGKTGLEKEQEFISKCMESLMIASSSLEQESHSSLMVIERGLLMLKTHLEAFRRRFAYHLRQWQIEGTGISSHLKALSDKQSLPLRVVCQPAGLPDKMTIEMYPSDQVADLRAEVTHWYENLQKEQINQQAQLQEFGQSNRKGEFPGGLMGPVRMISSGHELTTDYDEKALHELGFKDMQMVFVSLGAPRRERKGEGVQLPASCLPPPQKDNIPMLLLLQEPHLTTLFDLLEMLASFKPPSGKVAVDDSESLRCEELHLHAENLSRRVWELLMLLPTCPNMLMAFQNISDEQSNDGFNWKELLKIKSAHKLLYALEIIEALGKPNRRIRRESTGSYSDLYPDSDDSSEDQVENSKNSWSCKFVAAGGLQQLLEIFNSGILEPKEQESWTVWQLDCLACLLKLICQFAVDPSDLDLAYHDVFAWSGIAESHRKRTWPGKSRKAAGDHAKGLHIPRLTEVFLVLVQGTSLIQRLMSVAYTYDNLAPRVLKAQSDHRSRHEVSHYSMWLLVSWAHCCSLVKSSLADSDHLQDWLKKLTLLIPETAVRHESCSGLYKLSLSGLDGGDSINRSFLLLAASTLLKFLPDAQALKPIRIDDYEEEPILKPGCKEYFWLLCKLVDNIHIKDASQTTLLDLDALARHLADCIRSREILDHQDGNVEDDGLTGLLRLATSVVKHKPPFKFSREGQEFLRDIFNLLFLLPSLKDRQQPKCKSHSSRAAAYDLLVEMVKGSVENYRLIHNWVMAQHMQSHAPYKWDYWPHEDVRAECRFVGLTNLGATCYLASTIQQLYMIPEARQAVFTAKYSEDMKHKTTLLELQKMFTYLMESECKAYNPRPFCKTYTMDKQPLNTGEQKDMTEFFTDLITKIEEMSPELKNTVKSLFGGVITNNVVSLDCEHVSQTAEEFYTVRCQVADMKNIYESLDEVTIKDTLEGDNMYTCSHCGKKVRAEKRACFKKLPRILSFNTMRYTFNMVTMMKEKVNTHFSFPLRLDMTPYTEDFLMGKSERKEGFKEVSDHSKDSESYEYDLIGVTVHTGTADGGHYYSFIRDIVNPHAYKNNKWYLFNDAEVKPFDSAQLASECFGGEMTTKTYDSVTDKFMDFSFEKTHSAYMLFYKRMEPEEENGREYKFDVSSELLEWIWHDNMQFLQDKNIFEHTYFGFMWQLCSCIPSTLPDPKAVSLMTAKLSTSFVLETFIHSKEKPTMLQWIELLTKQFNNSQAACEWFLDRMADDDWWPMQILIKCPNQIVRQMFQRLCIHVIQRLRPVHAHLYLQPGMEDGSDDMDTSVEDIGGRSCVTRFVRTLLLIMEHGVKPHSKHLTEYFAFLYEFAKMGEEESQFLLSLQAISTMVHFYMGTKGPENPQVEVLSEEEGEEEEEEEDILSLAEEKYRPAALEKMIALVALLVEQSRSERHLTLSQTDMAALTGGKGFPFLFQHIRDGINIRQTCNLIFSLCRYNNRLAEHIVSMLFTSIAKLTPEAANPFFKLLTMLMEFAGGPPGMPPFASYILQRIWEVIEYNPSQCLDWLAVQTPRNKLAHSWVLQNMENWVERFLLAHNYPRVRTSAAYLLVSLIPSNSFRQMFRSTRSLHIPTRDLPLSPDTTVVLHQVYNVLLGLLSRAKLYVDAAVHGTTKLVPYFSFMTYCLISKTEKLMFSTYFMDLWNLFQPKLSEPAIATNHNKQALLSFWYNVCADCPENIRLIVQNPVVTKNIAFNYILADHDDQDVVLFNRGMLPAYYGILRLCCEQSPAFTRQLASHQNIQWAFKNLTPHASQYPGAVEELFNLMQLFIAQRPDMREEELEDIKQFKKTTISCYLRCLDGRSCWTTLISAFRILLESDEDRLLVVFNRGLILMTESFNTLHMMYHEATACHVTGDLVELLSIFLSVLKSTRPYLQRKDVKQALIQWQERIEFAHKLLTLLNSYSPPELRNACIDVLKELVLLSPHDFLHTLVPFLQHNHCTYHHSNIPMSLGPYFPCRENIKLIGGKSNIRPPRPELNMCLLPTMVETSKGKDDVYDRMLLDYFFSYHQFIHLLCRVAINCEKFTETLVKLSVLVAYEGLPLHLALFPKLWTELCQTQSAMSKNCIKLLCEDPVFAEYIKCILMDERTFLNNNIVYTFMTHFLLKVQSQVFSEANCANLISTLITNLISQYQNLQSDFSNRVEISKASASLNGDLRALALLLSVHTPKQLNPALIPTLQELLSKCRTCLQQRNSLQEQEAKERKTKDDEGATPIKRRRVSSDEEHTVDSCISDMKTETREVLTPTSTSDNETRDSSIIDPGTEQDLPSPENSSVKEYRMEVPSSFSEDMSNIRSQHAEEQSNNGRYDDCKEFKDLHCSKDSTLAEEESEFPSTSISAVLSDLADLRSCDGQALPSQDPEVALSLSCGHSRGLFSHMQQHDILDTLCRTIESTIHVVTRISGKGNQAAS

O=C(CCl)N1CCN2C(=O)CCC2C1 (stereo not given)
inactive: USP34 -0.0311 | USP36 0.272 | USP38 0.0868 | USP39 -0.106 | USP4 -0.0639
